Measured values published in publication PMC7822874, “Chemoprotective antimalarials identified through quantitative high-throughput screening of Plasmodium blood and liver stage parasites” (Scientific Reports, 2021).
Read-outs that look alike come from different tables or passages of the source.

Test system: P. berghei-ANKA-GFP-LucCON liver stage parasites in HepG2-A16-CD81EGFP cells
Conditions: 48 h

| SMILES | % viability (3 µM) | % viability (1 µM) |
| --- | --- | --- |
| COc1cccc(OCCn2cc(C(=O)c3ccco3)c3ccccc32)c1 [MLS000050800] | 1.234 | – |
| COc1ccc(OCCn2cc(C(=O)c3ccco3)c3ccccc32)cc1 [NCGC00101886] | 1.13 | 1.363 |
